Source: PubChem
An excerpt weighted towards active compounds, which were near 1.3% of everything screened.
HTR5A ag = counter-screen for OPRM1-OPRD1 agonists: human HTR5A agonism | P47898 | HTR5A agonist assay, luminescence, cell-based | activation, % at 9.3 µM | 0.61% of 340,000 active; in the data active means activation mostly above about 9.5%, no sharp cut-off; inactive means mostly below about 7.6%;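 further: 0% = cells with vehicle only and 100% = reference agonist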
Target sequence (P47898 whole entry, looked up): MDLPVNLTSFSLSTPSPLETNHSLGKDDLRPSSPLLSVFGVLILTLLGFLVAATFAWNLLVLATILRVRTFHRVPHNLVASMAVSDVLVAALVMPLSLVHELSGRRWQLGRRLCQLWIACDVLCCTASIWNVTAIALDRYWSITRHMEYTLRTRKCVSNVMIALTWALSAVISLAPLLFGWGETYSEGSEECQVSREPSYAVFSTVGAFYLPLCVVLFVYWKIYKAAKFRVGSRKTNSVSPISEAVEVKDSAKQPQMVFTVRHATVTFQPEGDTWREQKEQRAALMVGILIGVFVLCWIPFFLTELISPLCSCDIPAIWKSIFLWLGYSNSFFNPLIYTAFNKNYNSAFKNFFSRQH
MOR-DOR ag = agonists of human mu-delta opioid receptor heterodimerization; P35372+P41143; cells, OPRM1-OPRD1 heterodimerization, luminescence; activation, % at 9.3 µM; 0.3% of 340,000 active; in the data active means activation above about 18%;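 further: 0% = vehicle-treated cells and 100% = reference agonist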
HTR5A inv ag = counter-screen for OPRM1-OPRD1 inverse agonists: human HTR5A inverse agonism; 0.083% of 340,000 active; inhibition, % at 9.3 µM; AID 504634; P47898; HTR5A cell line, luminescence; in the data active means inhibition mostly above about 23%, no sharp cut-off; inactive means mostly below about 18%;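 further: 0% = cells with DMSO and 100% = no-cell wells with DMSO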
PvdQ inh = blocks Pseudomonas aeruginosa PvdQ acylase activity; inhibition, % at 10 µM; purified PvdQ acylase, fluorescence plate reader; 0.063% of 340,000 active; in the data active means inhibition above about 30%, passing the limit was not always enough;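 further: 0% = vehicle neutral wells and 100% = reference inhibitor wells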
MOR-DOR inv ag = mu-delta opioid heterodimer inverse agonism; inhibition, % at 9.3 µM; cell-based MOR-DOR heterodimer luminescence; 0.21% of 340,000 active; in the data active means inhibition above about 22%, passing the limit was not always enough;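 further: 0% = cells with DMSO and 100% = wells without cells with DMSO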
CR mimetic SO = lowers age-related superoxide in aged yeast cells; S. cerevisiae aged cells, superoxide DHE fluorescence; hits give low values; 0.18% of 330,000 active; superoxide response (% of plate mean), % at 10 µM;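 active means superoxide response under a set limit, about three screen SD below normal, cut at about 65% in these data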;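 further: yeast aged for seven days with compound at 30 °C before DHE staining; 100% = average MFI of all compound-treated wells on the plate with controls excluded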
An asterisk follows results filed as active; · = no result given.

SMILES	HTR5A ag	MOR-DOR ag	HTR5A inv ag	PvdQ inh	MOR-DOR inv ag	CR mimetic SO
N#Cc1cccnc1Nc1ccc(Cl)cc1	8.4	-1.8	-21.9	32.2*	9.3	108.0
O=C(COC(=O)c1cccnc1)c1ccc(Cl)cc1	1.4	-3.1	11.8	-14.4	16.5	111.4
O=C1Nc2ccccc2C1=Nc1cccc(Cl)c1	-5.6	-11.0	20.6	-15.3	52.8*	96.6
CN1C(=O)S/C(=C\c2ccc(-n3cncn3)cc2)C1=O	1.0	-2.4	-2.5	48.0*	11.8	78.9
O=Cc1ccc(-n2cncn2)cc1	-4.4	0.4	4.1	-9.3	-2.5	110.3
CC(=O)N1CCN(C(=O)COC(=O)/C=C/c2ccc(C(F)(F)F)cc2)CC1	14.0*	-2.6	22.4	-3.9	10.2	84.2
COc1cccc(CN(C)C(=O)CCN=C2NS(=O)(=O)c3ccccc32)c1	-4.3	-2.9	13.0	-9.7	11.1	113.4
Cc1ccc(C(=O)NCC(=O)N(C)CC(=O)Nc2c(Cl)cccc2Cl)s1	-0.9	0.9	2.9	11.0	-5.5	94.2
Cc1cc(/C=C\c2nc(O)c([N+](=O)[O-])c(=O)[nH]2)c(C)n1-c1ccccc1	-4.5	34.0*	12.8	-11.5	-194.2	96.5
N#CC(c1ccc(F)cc1)c1ccc(C(=O)c2ccccc2)cc1 (stereo unspecified)	2.6	0.5	0.5	48.0*	-2.7	112.8
Cc1ccc(OCCN2C(=O)C(=O)c3cc(C)ccc32)cc1	0.2	-4.4	7.1	-8.1	23.2	102.7
CCN1CCN(C(=O)C(=O)c2cn(CC(=O)N3CCCC3)c3ccccc23)CC1	6.0	-4.0	11.4	-12.8	21.2	101.6
CCOC(=O)c1cc(-c2ccccc2)n(CCC(=O)NC(C)CC)c1C (stereo unspecified)	11.1*	-0.9	30.0	-1.6	5.2	130.8
O=C(COc1cccc(Br)c1)N/N=C1\CCCc2ccccc21	13.8*	-0.5	2.6	-9.4	2.5	89.6
O=C(NCc1ccc(F)cc1)c1noc2c1CCCCC2	14.2*	3.9	-6.1	-13.1	-21.9	·
COc1ccc(C(=O)OC(C)C(=O)NC(C)CCc2ccccc2)c(OC)c1 (stereo unspecified)	-0.5	-1.6	1.4	-2.0	8.3	96.3
C/C(CC(=O)Nc1ccc(N(C)C)cc1)=N\NC(=O)c1ccccn1	-3.5	-3.2	-9.3	-11.1	14.9	119.0
NNS(=O)(=O)c1ccc2c(c1)Cc1cc(S(=O)(=O)NN)ccc1-2	11.6*	-3.7	-44.8	3.1	17.2	89.7
COc1cccc2sc(N(CCN(C)C)C(=O)/C=C/c3cccs3)nc12	0.5	2.0	-1.5	-10.5	-10.6	96.0
Cn1nnc(NC(=S)NC(=O)c2cccs2)n1	-8.8	-6.2	21.2	-4.7	30.6	85.5
O=C(COC(=O)/C=C/c1ccccc1[N+](=O)[O-])NCc1ccco1	-0.6	-3.4	2.3	-18.5	17.7	87.4
CSc1ncccc1C(=O)OCC(=O)Nc1nc(C)c(Cl)cc1Cl	-0.5	-1.6	1.9	7.1	8.1	103.3
CC1CCCCC1NC(=S)Nc1cccc(S(=O)(=O)N(C)C)c1 (stereo unspecified)	10.9*	1.3	18.7	-5.0	-7.0	88.0
Cc1ccc(NC(=O)c2cccc(S(=O)(=O)N3CCN(c4ccc(F)cc4)CC3)c2)nc1	1.5	1.7	-50.5	-4.7	-11.5	98.6
CC(=O)OCC(=O)Nc1ccc(SC(F)F)cc1	4.6	-1.4	17.2	7.5	7.1	93.3
SMILES	HTR5A ag	MOR-DOR ag	HTR5A inv ag	PvdQ inh	MOR-DOR inv ag	CR mimetic SO
COc1ccc(N(C(=O)CNC(=O)c2ccco2)C(C(=O)NCC2CCCO2)c2ccc(OC)c(OC)c2)cc1 (stereo unspecified)	3.1	-0.2	12.4	-11.0	1.4	111.2
Cn1c(=O)c2c(ncn2Cc2ccc(Cl)cc2)n(C)c1=O	8.0*	-2.1	-20.7	-8.1	12.2	98.0
O=C(O)c1ccc2nc(-c3ccco3)c(-c3ccco3)nc2c1	-0.4	4.0	5.6	-1.1	-18.8	·
Cc1c(CCOC(=O)CC23CC4CC(CC(C)(C4)C2)C3)sc[n+]1CC(=O)c1ccccc1	13.3*	-2.9	3.6	-5.7	15.1	109.2
COc1ccc(N(Cc2cc3ccc(C)cc3[nH]c2=O)C(C)=O)cc1	-1.8	-3.3	-21.3	5.7	17.9	97.4
COc1cc(C2CC(c3cccs3)=NN2C(=O)CCl)ccc1OC(F)F (stereo unspecified)	59.3*	74.3*	-143.9	-21.3	-414.4	87.4
O=C(c1cccc([N+](=O)[O-])c1)N1CC2C3C=CC(C3)C2C1 (stereo unspecified)	0.9	-3.0	-7.5	42.6*	14.9	101.3
C[C@H]1CN([C@@H](C)CO)C(=O)c2cc(NC(=O)NC3CCCCC3)ccc2O[C@H]1CN(C)C(=O)Nc1ccc(C(F)(F)F)cc1	-1.7	4.9	-10.5	-1.3	-27.1	123.7
COc1ccc(C(C#N)c2ccc(Cl)nn2)cc1 (stereo unspecified)	·	·	·	46.1*	·	98.5
C(=N\Nc1nc2ccccc2[nH]1)/c1cccc2nccnc12	·	·	·	-10.9	·	103.6
CCC(C)n1c(=O)c(C(=O)Nc2ccccc2S(N)(=O)=O)c(O)c2ccccc21 (stereo unspecified)	9.0*	4.2	7.6	-10.7	-25.2	94.9
Cc1cc(C)c(NC(=O)CN(C)CC(=O)N(C)CC(=O)Nc2c(Cl)cccc2Cl)c(C)c1	-0.1	-1.5	0.2	-21.2	6.0	80.9
Cc1cc(C)c2c(c1)CC(C)(C)CC2=O	9.2*	-1.8	-37.9	3.2	9.3	·
Cc1cc(C)cc(NC(=O)CN2CCN(c3ccccn3)CC2)c1	-1.0	-1.8	3.8	1.7	8.6	89.4
CCOc1ccc(NC(=O)c2ccccn2)cc1	-2.8	-0.1	-10.1	36.6*	0.6	110.1
CCCCn1c(N)c(N(CCOC)C(=O)c2ccc(S(=O)(=O)N3CCCCCC3)cc2)c(=O)[nH]c1=O	0.7	-1.4	21.8	7.3	6.8	96.1
CCOC(=O)CSc1nnc(Cn2c(=O)sc3ccccc32)n1C	10.6*	-0.8	-29.3	1.6	4.0	89.7
CCCCN(C)CCNC(=O)c1ccc2c(c1)NC(=O)C(N1CCCCC1)S2 (stereo unspecified)	12.5*	-0.6	-24.9	-14.4	3.4	89.5
Cc1ccc(S(=O)(=O)NCC(=O)OCC(=O)c2ccc(S(=O)(=O)N3CCCCC3)cc2)cc1C	-17.1	-18.7	42.1*	-4.4	77.5*	·
O=C1c2ccccc2-c2onc3ccc(N4CCCC4)c1c23	6.3	18.9*	-3.5	7.1	-97.2	·
CCOC(=O)/C=C1/SCC(=O)N1CC(=O)NC12CC3CC(CC(C3)C1)C2	10.0*	-3.4	-41.0	-2.6	17.6	·
Cc1cccc(C)c1NC(=O)CSc1n[nH]c(=O)n1C1CC1	2.0	-2.2	-16.9	-6.8	8.6	96.8
CCOC(=O)N1CCN(C(=O)CSc2nnc(Cn3c(=O)sc4ccccc43)n2C)CC1	4.5	-1.8	-12.3	-5.3	9.1	102.3
CCc1nnc(SCC(=O)NCCC2=CCCCC2)nc1CC	0.7	-3.8	-15.3	6.4	19.6	120.4
O=S(=O)(NCCNS(=O)(=O)c1ccc(F)cc1)c1ccc(F)cc1	-4.1	-0.3	13.3	-16.6	1.6	111.4
CC(C)(C)NC(=O)COC(=O)c1c2c(nc3ccccc13)CCC2	7.6	-1.6	-21.5	-13.8	8.6	99.7
COc1ccc2c(c1)Sc1ccccc1N2CCN(C)C	-4.4	19.0*	-8.2	-8.4	-108.0	103.2
